Test [1] addresses T1, Ephrin type-A receptor 3 (Homo sapiens) (UniProt P29320).
T1 sequence (whole entry): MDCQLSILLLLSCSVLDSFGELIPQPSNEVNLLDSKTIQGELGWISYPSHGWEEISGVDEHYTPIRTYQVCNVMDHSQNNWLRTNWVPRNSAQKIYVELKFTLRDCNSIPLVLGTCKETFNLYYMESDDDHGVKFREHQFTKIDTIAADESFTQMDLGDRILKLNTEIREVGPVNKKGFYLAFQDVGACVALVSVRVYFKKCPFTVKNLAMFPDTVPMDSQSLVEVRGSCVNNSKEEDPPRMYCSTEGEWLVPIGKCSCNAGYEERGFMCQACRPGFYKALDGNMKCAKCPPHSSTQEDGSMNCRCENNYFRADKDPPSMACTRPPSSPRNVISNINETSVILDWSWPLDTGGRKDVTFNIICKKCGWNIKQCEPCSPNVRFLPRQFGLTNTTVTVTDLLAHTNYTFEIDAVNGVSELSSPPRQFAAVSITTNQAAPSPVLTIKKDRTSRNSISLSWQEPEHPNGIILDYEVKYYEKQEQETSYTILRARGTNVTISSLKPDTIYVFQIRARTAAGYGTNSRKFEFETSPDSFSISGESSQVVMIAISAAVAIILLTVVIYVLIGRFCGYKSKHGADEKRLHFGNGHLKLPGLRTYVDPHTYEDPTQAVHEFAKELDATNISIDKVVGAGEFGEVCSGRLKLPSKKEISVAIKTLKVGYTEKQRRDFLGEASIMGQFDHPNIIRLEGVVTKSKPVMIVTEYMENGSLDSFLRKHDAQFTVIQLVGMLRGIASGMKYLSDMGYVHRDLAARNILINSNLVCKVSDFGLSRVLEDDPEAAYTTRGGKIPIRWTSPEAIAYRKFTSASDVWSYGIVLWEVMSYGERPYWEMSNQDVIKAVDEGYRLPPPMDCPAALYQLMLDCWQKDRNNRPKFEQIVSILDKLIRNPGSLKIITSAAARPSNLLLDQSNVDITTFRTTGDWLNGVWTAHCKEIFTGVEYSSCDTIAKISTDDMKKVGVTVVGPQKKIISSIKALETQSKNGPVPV
Conditions: at 10 µM.

The target of test [2] is Ephrin type-A receptor 5 (Homo sapiens) (UniProt P54756). The following applies: at 10 µM.
Test [3] concerns the target Ephrin type-A receptor 7 (Homo sapiens) (UniProt Q15375). Conditions: at 1 µM.
For test [4] the target is unchanged. Conditions: at 10 µM.
The target in test [5] is T2, Ephrin type-A receptor 8 (Homo sapiens) (UniProt P29322).
T2 sequence (whole entry): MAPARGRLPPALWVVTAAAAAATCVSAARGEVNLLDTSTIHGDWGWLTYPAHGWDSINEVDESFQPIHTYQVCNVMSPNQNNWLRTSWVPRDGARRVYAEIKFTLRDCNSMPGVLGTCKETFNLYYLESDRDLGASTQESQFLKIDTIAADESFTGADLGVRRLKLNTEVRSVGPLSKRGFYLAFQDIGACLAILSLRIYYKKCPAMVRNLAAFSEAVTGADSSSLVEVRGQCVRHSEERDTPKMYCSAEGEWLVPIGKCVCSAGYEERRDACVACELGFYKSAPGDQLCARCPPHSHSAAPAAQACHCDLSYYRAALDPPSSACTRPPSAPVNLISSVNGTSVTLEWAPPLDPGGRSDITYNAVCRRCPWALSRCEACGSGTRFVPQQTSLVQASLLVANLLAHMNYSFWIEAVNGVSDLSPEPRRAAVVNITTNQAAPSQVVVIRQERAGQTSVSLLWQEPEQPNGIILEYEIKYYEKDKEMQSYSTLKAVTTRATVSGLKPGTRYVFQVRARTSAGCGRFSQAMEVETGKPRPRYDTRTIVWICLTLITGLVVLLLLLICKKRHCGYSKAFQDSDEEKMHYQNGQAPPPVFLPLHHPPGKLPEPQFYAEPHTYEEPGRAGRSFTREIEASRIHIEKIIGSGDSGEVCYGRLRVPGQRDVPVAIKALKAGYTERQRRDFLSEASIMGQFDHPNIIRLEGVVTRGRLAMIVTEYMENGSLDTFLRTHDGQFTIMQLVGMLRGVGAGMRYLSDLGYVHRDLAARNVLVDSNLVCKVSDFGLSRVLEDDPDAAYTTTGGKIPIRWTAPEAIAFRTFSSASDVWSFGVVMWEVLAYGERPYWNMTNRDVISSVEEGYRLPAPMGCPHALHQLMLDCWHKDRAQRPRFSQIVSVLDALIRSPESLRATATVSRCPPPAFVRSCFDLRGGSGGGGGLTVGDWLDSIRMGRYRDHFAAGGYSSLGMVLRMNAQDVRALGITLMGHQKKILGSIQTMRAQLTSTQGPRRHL
The following applies: at 1 µM.

In test [6] the target is T2, Ephrin type-A receptor 8 (Homo sapiens). Conditions: at 10 µM.
The target of test [7] is T3, Ephrin type-B receptor 1 (Homo sapiens) (UniProt P54762).
T3 sequence (whole entry): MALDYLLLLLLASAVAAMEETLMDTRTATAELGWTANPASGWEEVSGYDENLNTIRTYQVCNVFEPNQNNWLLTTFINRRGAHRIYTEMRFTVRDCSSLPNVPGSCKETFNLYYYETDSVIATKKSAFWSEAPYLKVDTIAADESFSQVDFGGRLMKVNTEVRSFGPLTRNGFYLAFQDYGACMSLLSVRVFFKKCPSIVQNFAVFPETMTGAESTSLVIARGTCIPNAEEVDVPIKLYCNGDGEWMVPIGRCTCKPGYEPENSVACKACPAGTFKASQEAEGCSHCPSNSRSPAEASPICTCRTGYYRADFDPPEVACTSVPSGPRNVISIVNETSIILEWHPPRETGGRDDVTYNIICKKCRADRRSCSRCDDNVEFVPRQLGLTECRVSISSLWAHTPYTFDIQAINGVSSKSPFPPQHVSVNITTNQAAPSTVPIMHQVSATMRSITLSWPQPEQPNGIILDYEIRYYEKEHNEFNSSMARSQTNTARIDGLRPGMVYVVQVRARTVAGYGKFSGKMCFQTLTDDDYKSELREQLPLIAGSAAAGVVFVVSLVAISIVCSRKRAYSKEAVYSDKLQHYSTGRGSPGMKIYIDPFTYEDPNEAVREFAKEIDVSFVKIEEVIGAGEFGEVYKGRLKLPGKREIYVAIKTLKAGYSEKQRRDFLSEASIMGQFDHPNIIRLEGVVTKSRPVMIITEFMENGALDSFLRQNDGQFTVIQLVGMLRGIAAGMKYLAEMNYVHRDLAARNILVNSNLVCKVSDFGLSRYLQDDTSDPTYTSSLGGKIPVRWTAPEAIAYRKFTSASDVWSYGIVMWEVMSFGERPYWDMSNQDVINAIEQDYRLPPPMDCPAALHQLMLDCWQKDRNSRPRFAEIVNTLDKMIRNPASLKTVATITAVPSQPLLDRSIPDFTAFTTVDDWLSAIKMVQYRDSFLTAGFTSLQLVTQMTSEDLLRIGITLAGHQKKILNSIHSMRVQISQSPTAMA
The following applies: at 1 µM.

Test [8] concerns the target T3, Ephrin type-B receptor 1 (Homo sapiens). Conditions: at 10 µM.
For test [9], the target named is T4, Ephrin type-B receptor 2 (Homo sapiens) (UniProt P29323).
T4 sequence (whole entry): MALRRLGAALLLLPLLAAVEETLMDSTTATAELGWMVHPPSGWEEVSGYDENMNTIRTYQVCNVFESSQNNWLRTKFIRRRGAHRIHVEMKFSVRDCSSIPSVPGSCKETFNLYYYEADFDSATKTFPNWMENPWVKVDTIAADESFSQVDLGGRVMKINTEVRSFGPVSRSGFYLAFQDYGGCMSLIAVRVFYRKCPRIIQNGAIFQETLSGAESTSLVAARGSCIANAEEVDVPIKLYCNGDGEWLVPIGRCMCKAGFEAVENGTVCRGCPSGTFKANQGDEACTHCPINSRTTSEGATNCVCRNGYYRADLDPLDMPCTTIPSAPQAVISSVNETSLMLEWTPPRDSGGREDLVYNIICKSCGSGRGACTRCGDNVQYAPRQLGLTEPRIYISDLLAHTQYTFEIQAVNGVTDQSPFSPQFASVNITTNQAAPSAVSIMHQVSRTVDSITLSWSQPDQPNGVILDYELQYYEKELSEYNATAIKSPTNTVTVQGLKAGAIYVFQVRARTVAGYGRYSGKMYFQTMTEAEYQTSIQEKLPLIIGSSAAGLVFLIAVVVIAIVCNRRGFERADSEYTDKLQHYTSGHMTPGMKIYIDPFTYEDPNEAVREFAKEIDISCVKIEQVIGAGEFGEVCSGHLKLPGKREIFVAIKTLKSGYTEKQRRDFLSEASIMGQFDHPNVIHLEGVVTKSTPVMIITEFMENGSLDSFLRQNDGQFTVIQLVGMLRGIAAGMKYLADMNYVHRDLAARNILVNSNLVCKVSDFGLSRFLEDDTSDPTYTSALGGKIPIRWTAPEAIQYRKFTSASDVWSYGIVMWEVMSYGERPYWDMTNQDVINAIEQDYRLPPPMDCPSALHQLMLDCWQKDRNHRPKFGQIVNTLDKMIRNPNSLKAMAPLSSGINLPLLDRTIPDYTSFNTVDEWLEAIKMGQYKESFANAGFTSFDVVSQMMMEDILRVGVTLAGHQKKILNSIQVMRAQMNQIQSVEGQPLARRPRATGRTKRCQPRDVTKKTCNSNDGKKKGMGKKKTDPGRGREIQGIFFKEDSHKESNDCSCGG
Conditions: at 1 µM.

For test [10], the target named is T5, Ephrin type-B receptor 4 (Homo sapiens) (UniProt P54760).
T5 sequence (whole entry): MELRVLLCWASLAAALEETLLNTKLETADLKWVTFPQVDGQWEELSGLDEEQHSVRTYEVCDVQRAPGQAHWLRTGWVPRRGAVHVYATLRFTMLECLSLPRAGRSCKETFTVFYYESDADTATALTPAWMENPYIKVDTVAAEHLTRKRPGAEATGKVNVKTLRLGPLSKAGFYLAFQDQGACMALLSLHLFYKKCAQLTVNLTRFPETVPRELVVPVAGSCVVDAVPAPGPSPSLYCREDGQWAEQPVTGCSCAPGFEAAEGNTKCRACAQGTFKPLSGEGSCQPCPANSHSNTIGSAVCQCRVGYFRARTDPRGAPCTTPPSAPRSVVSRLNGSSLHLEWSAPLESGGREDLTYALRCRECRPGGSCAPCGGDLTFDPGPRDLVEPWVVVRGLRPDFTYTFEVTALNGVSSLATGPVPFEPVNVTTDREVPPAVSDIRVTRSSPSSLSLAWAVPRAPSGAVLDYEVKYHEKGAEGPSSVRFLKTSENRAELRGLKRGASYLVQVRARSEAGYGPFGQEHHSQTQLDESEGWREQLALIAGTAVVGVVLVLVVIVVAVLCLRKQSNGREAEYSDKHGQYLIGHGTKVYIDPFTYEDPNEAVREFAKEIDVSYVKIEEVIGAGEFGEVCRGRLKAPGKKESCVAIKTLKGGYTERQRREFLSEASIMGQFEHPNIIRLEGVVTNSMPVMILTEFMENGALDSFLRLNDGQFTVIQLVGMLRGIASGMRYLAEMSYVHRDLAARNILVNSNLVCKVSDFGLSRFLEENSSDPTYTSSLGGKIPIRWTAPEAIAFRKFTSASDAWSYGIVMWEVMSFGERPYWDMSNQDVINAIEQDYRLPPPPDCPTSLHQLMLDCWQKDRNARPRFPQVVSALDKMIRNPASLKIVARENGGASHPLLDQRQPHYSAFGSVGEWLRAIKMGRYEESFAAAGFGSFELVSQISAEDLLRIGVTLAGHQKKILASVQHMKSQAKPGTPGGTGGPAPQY
Conditions: at 1 µM.

For test [11], the target named is Receptor tyrosine-protein kinase erbB-4 (Homo sapiens) (UniProt Q15303). The following applies: at 1 µM.
Test [12] has the same target. Conditions: at 10 µM.
For test [13], the target named is Focal adhesion kinase 1 (Homo sapiens) (UniProt Q05397). Conditions: at 1 µM.
Sequence of Focal adhesion kinase 1 (Homo sapiens) (Q05397 2-1052 limits assumed): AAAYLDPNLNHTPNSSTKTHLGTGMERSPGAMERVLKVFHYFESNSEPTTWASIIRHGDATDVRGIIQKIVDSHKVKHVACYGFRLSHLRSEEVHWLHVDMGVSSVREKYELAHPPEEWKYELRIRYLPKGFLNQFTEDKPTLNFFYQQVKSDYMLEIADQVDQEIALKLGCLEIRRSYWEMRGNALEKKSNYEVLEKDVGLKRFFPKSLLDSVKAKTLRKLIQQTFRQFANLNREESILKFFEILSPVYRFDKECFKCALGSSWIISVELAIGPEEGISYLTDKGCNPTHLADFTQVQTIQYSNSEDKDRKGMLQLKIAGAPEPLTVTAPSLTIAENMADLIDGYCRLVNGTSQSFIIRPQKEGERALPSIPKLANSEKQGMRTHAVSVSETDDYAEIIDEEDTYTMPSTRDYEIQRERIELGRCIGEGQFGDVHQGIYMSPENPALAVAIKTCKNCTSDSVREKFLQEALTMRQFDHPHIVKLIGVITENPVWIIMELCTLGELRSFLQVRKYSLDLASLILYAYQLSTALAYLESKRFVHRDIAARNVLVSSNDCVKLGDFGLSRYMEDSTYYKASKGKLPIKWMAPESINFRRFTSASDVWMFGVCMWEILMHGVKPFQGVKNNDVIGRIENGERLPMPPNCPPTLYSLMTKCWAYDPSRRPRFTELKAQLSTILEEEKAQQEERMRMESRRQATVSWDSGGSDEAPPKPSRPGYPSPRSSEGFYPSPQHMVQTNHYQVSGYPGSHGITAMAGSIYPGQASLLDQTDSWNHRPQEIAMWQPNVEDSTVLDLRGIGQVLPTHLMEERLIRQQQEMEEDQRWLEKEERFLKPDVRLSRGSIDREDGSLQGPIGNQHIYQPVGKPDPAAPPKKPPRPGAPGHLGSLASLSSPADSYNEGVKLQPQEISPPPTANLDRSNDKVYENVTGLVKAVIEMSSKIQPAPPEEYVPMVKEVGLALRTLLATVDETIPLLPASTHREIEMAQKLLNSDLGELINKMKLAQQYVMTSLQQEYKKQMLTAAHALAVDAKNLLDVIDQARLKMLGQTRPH

Sequence of Ephrin type-A receptor 7 (Homo sapiens) (Q15375 28-998 limits assumed): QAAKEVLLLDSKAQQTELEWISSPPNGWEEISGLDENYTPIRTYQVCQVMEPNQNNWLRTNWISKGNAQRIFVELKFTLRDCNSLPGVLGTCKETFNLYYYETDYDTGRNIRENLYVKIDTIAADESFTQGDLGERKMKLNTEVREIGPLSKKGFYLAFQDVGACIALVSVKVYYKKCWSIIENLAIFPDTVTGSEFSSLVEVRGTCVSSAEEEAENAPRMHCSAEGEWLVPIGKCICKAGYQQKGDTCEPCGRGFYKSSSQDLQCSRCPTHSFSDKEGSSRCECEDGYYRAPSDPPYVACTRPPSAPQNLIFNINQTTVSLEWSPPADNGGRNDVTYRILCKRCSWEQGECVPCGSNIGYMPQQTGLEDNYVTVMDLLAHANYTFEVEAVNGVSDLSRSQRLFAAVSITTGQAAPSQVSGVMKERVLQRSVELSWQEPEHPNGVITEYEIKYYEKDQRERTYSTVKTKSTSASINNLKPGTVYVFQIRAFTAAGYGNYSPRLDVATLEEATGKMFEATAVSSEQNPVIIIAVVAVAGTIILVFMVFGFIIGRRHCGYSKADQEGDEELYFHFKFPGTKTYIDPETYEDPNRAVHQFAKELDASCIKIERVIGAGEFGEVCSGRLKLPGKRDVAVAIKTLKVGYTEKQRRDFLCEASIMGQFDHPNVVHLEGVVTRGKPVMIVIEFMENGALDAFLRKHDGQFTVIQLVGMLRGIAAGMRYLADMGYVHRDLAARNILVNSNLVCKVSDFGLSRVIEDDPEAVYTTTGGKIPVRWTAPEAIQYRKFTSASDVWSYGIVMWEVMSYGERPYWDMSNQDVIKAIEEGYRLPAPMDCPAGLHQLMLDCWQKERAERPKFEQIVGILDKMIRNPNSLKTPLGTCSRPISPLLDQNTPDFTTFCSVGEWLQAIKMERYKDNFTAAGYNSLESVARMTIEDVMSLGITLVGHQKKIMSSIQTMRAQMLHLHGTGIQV
Sequence of Receptor tyrosine-protein kinase erbB-4 (Homo sapiens) (Q15303 whole entry): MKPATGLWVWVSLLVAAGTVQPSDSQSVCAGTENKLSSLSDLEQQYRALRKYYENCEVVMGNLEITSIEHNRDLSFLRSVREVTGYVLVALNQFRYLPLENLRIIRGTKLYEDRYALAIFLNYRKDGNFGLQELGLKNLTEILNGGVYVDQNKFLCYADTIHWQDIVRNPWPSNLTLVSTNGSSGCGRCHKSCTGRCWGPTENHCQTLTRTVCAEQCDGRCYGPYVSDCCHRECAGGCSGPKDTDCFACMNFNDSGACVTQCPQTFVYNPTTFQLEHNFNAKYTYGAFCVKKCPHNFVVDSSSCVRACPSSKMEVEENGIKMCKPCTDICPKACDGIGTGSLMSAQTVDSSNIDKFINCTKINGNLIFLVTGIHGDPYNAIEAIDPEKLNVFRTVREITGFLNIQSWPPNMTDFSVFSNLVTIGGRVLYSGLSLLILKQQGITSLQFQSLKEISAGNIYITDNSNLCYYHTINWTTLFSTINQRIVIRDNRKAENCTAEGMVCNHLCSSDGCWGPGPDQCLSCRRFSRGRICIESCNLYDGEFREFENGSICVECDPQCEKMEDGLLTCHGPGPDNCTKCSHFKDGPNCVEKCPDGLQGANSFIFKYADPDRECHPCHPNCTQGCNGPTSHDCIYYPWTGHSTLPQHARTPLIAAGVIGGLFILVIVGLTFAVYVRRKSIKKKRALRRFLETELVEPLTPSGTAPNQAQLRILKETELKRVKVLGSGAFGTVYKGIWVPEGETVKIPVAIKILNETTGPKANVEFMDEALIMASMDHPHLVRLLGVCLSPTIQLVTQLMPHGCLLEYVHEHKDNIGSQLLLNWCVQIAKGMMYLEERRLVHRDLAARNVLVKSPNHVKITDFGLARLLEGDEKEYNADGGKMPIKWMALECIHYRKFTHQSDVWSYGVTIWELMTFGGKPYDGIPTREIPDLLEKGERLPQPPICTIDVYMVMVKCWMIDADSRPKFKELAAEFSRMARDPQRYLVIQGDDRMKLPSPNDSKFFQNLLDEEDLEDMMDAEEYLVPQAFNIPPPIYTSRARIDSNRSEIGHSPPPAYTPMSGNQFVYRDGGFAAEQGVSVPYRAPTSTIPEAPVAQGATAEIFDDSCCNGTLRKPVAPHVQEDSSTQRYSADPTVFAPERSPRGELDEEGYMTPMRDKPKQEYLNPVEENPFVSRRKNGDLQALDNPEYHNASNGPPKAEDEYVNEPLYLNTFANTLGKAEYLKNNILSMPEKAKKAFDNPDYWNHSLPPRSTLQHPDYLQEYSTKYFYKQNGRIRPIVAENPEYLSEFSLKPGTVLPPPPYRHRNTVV
Sequence of Ephrin type-A receptor 5 (Homo sapiens) (P54756 whole entry): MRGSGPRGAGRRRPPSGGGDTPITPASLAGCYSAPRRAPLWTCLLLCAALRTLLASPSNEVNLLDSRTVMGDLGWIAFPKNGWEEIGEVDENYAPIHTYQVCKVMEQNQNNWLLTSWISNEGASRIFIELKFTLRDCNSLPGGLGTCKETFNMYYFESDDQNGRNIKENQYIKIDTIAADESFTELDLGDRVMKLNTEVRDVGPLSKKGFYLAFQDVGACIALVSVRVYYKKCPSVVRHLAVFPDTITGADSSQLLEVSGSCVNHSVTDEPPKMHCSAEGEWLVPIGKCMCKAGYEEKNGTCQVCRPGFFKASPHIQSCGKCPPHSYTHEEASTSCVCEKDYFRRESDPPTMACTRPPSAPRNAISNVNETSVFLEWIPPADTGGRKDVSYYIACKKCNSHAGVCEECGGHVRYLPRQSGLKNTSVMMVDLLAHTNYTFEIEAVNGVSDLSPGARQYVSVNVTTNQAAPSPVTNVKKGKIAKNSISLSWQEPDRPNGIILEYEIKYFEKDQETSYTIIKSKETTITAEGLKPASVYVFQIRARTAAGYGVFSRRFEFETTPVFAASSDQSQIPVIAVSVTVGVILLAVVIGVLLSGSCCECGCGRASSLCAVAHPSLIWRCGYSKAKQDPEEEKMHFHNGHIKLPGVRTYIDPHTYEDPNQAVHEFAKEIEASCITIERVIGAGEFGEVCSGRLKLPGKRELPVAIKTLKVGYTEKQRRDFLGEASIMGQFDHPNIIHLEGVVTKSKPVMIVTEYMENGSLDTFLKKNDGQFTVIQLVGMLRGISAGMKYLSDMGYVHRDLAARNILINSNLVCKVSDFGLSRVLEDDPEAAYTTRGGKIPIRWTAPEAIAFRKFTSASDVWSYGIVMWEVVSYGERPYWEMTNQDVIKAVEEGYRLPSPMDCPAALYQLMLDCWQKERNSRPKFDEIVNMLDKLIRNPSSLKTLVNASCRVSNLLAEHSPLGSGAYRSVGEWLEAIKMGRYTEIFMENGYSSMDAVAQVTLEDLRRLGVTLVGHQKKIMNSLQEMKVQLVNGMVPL

As for `O=c1cc(N2CCNCC2)oc2c(-c3ccccc3)cccc12`, the residual activity in [1] was 77%; in test [2], 103%; in [3], 98%; in test [4], 88%; in test [5] it was 102%; in test [6] it was 100%. The residual activity in test [7] turned out to be 100%; in [8] it was 105%; in test [9], 103%; in [10] it was 97%; in test [11], 95%; in test [12], 73%. For the same compound, in [13], the residual activity is 105%.

By residual activity is commonly meant the signal under treatment as a percentage of the control signal.

These data come from ChEMBL document CHEMBL2218924, “A broad activity screen in support of a chemogenomic map for kinase signalling research and drug discovery” (Biochem J, 2013).
